# Screening data from PubChem.
# A selection: hits, their analogues and other compounds. The true share with any hit is near 6.5%.
# HT1080 IDH1KD tx – qHTS for induction of synthetic lethality in tumor cells producing 2HG: qHTS for the HT-1080-IDH1KD cell line; HT-1080 IDH1 knockdown viability, ATP luminescence, 48 h; Potency, µM (top dose mostly 46.1 µM), inactives show top-dose activity, negative = toxicity, most hits filed as cytotoxic; 360,000 tested, 2% active;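 note: potency is the fitted concentration of half-maximal effect; 0% = DMSO wells and -100% = cell-free medium wells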
#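 Assay cells: HT-1080 with IDH1 knockdown, 750 per well, RPMI/5% FBS. Exposure: 48 h at 37 °C following 2 h pre-incubation. Read: CellTiter-Glo luminescence; fitted concentration-response, curve class assigned.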
# HepG2 tox – qHTS for Inhibitors of TGF-b: Cytotox Counterscreen; HepG2 CAGA-GFP viability, ATP luminescence, 18 h; Potency, µM (highest dose often 46.1 µM), without a hit: at the top dose activity change, negative = cytotoxicity, most hits filed as cytotoxic; 410,000 tested, 0.76% active; AID 588856, 2011; note: potency is the fitted concentration of half-maximal effect
#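 HepG2 CAGA-GFP cells (1000/well, DMEM with 1% FBS) received compound, then TGF-beta at 500 pg/mL final, and were incubated 18 hours at 37 degrees C. Viability was read by CellTiter-Glo luminescence. Media-only wells were set as complete cell-killing and DMSO as no toxicity.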
# Giardia killer – Small Molecules that selectively kill Giardia lamblia: qHTS. Giardia lamblia trophozoite viability. activity change, % at 7.66 µM, hits read low. 340,000 tested, 0.15% active; in the data active = activity change below about -80%; inconclusive = between about -30% and that limit;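 note: parasites exposed to compound for two days anaerobically before the ATP read; % is set by controls: 0 for no effect and ±100 for the full control effect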
#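 Anaerobic 48 hrs incubation at 37 deg C of 100 trophozoites/well with test compounds; ATPLite 1-Step luminescence, 15-30 min RT, reports cellular ATP as viability.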
# IL-1B inflam inh – qHTS for Inhibitors of Inflammasome Signaling: IL-1-beta AlphaLISA Primary Screen | activity change, % at 57.5 µM | 360,000 tested, 4.7% active | THP-1 LPS/ATP IL-1B secretion, AlphaLISA, 16 h; active compounds read low; in the data active = activity change below about -50%; inconclusive = mostly about -30% to -49%; note: % is set by controls: 0 for no effect and ±100 for the full control effect
#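 Secreted IL-1B measured by AlphaLISA bead assay after 16 h compound exposure of THP-1 cells; compounds (final up to 57.5 uM) added 1 h before LPS (250 ng/mL) and ATP (1.25 mM) stimulation; lower signal means less secretion.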
# HT1080-NT tox – qHTS for induction of synthetic lethality in tumor cells producing 2HG: qHTS for the HT-1080-NT fibrosarcoma cell line. HT-1080-NT fibrosarcoma viability, CellTiter-Glo ATP luminescence, 48 h. Potency, µM (doses to about 46.1 µM), without a hit: at the top dose activity, negative = less viability, actives largely listed as cytotoxic. 360,000 tested, 1.6% active. AID 686970, 2013;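 note: NT is the 2HG producing partner of a matched IDH1 knockdown line; potency is the fitted concentration of half-maximal effect; 0% = DMSO-treated cells and -100% = media-only wells without cells; nearly all actives have a fitted effect of over 55% in size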
#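 Compounds were tested in concentration-response format on HT-1080-NT cells for 48 hours at 37 degrees C. Cell viability came from CellTiter-Glo luminescence; curves were classified by r2, response magnitude and activity.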
# TGFb inhibitor – qHTS for Inhibitors of TGF-b. HepG2 CAGA-GFP TGF-b/SMAD3 reporter, GFP fluorescence, 18 h; TGF-beta stimulated, 500 pg/mL final. Potency, µM (series often up to 46.1 µM), without a hit: at the highest dose activity, negative = inhibition, most hits filed as inhibitors. 410,000 tested, 1.2% active. AID 588855, 2011; note: potency is the fitted concentration of half-maximal effect; % is set by controls: 0 for no effect and ±100 for the full control effect; nearly all actives have a fitted effect of over 65% in size
#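 Per well, imaged GFP fluorescence of HEPG2 CAGA-GFP cells gives the signal; cells get compound, then TGF-beta (500 pg/mL final), 18 h at 37 degrees C; %Activity versus -TGF-beta and +DMSO controls.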
# Starred values were filed as active, the others as inactive; u = inconclusive; x = no result given. Unless noted, calls come from the whole dose curve; as a rule, active = well fitted curve in the direction sought with a large enough effect; inconclusive = small, poorly fitted or top-dose-only effect, or another doubt; inactive = no such curve, though single readings can be large; an effect the other way counts as inactive or inconclusive.
SMILES,HT1080 IDH1KD tx,HepG2 tox,Giardia killer,IL-1B inflam inh,HT1080-NT tox,TGFb inhibitor
FC(F)(F)c1ccc(N2CCN(c3cc(-c4ccccc4)nc4ncnn34)CC2)nc1,0%,-22%,23,-61*,-10%,u
O=C(Cc1ccc(S(=O)(=O)N2CCOCC2)s1)Nc1cc(C(F)(F)F)cc(C(F)(F)F)c1,u,-83%,-2,-60*,u,18µM*
CCCNC(=O)c1ccc(C2SCC(=O)N2Cc2ccccc2)cc1 (configuration not stated),9%,-11%,0,-2,-3%,u
Cc1ccc2c(c1)nnn2C1CCN(C(=O)Nc2ccccc2C)CC1,15%,5%,16,-57*,7%,-1%
NC(c1csc(Nc2nccc(C(F)(F)F)n2)n1)C1CCCCC1 (configuration not stated),21µM*,-96%,x,u,21µM*,u
CC(=O)n1cc(N(C(=O)CCl)c2ccc([N+](=O)[O-])cc2)c2ccccc21,u,10µM*,37,-101*,23µM*,u
O=C(CN1CCN(Cc2ccccc2)CC1)Nc1ccc2c(c1)CCC2,-17%,-1%,2,-86*,-5%,-2%
CC1(C(=O)NC2CCCC2)CCN1C(=O)Cc1ccc(-c2ccccc2)cc1 (configuration not stated),u,-25%,x,-12,u,-11%
O=C(c1ccc(F)cc1)N1CCN(Cc2ccccc2Br)CC1,2%,-1%,4,u,2%,21%
CCN(CC)c1ncnc2c1ncn2[C@H]1CN(Cc2ccc(-c3ccccc3)cc2)C[C@@H](CO)O1,u,-116%,x,-54*,u,u
COc1cc2c(NC3CCN(C)CC3)nc(N3CCCN(C)CC3)nc2cc1OCc1ccccc1,6.3µM*,x,x,x,10µM*,x
OCCCNCc1ccc(N(c2ccccc2)c2ccccc2)cc1,16µM*,-98%,-26,-94*,u,u
O=C(NN=Cc1cc([N+](=O)[O-])ccc1O)c1cccc2ccccc12,6.5µM*,-35%,12,65,u,u
O=C(CCl)NC(=O)NC12CC3CC(CC(C3)C1)C2,0%,-97%,10,-69*,-25%,u
COc1ccccc1C1CC(c2ccc(Cl)cc2)Nc2nc(N)nn21 (configuration not stated),-58%,-17%,-12,-22,u,-6%
CCOC(=O)c1c(C)oc2nc(C)nc(NC(C)c3ccccc3)c12 (configuration not stated),x,-26%,x,x,x,-3%
COc1ccc(C2=NN(C(=O)c3cccs3)C(c3ccccc3O)C2)cc1 (configuration not stated),-27%,-98%,-12,-59*,-29%,13µM*
O=C(O)CCN(CCC(=O)O)c1ccc(/C=C/c2ccnc3ccccc23)cc1,x,6%,x,x,x,48%
Cc1ccc(C)c2sc(N3CCN(C(=O)c4ccco4)CC3)nc12,x,-52%,x,x,x,10µM*
O=C(NCCCc1ccc(F)cc1)C1CCC(=O)N(CCN2CCOCC2)C1 (configuration not stated),2%,7%,2,5,0%,16%
C=CCN(Cc1ccc(Cl)s1)C(=O)c1cc(S(=O)(=O)N2CCOCC2)ccc1F,-11%,-28%,-10,18,-3%,u
CCO[C@@H]1OC(C(=O)N2CCCCCCC2)=C[C@H](c2cn(C(C)=O)c3ccccc23)[C@H]1CCCO,-6%,-13%,15,-53*,-5%,-24%
COc1cccc(/C=N/NC(=S)NC2CC3CCC2C3)c1OC (configuration not stated),-1%,2%,-5,8,5%,-8%
O=C(C1=C[C@@H](C2CCCCC2)C[C@@H](OCc2ccc(CO)cc2)O1)N1CCN(Cc2ccccc2)CC1,u,-13%,6,-59*,u,u
COc1ccc2nc3n(c(=O)c2c1)-c1cc2ccccc2cc1C(=O)NC3Cc1ccccc1 (configuration not stated),-6%,-9%,x,-4,-15%,1%
SMILES,HT1080 IDH1KD tx,HepG2 tox,Giardia killer,IL-1B inflam inh,HT1080-NT tox,TGFb inhibitor
OC[C@@H]1[C@@H](c2ccc(Cl)cc2)C(c2cccc(Cl)c2)=NN1c1ccccc1,-28%,13µM*,40,u,u,11µM*
CCCCc1ccc(NC(=O)C2(C)Cc3ccccc3C(=O)O2)cc1 (configuration not stated),x,-6%,x,x,x,0%
CCOC(=O)c1c(-c2ccccc2)oc2ccc(O)c(CN3CCCC3)c12,u,-59%,-14,-60*,u,-4%
COc1ccc(CCNC(=O)c2cc([N+](=O)[O-])ccc2N2CCOCC2)cc1,-23%,-1%,-5,0,-11%,7%
Cc1ccc(/C=C/C(=O)Nn2cnnc2)cc1,u,-20%,-13,-115*,u,7%
CC(=O)N1CCn2c3c(c4cc(C)ccc42)CCCC31 (configuration not stated),10%,-3%,u,-11,8%,-11%
O=C(Nc1ccc(S(=O)(=O)N2CCOCC2)cc1)c1ccc(S(=O)(=O)N2CCOCC2)cc1,3%,-35%,6,22,17%,16%
CC1=N/C(=C\c2ccc3c(c2)OCO3)C(=O)N1c1ccc(C(=O)O)cc1,7%,-3%,-19,9,17%,-10%
CCOc1ccc(/C(CC)=N/NC(=O)C2(C)CC2(Br)Br)cc1 (configuration not stated),-12%,-42%,-10,-1,-16%,-30%
O=C(Nc1cccc(Oc2ccccc2)c1)C1Cc2c(-c3ccco3)ccnc2O1 (configuration not stated),-14%,-7%,x,u,-1%,-6%
CSc1nncc(/C(C)=N/O)n1,7%,6%,9,-30,14%,0%
COc1ccc(NCc2nnc(SCc3ccc(Cl)cc3)n2-c2ccccc2)cc1,-25%,-25%,1,-53*,u,u
CCn1c(N)[n+](CC(=O)Nc2ccc(SC(F)F)cc2)c2ccccc21,u,14µM*,-16,-97*,u,u
CCOc1ccc(-c2nc(C#N)c(N3CCN(C)CC3)o2)cc1,-5%,31%,13,u,0%,-18%
Cc1ccc(Cn2ccc(NC(=O)c3nn(C)cc3[N+](=O)[O-])n2)cc1,u,1%,6,-101*,u,u
COc1ccc(-c2c(C)nc3c(-c4ccc(F)cc4)cnn3c2N)cc1,14%,-2%,16,-2,18%,3%
Cc1ccc(CC(=O)Nc2ccc(F)c([N+](=O)[O-])c2)cc1,6%,-12%,-6,0,10%,0%
